The values that follow come from PubChem BioAssay AID1347426 (Functional Genomics Laboratory (NCATS/FGL), 2020).

Hit rate of the full screen: of about 31,000 sequences, about 1,400 (4.5%) were called active.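 Rule for the calls: active = median seed-adjusted z-score above 1 or below -1; inactive = the rest.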 This excerpt belongs to a sample that is enriched for actives.

This experiment in a line: Novel Modifiers of Survival Motor Neuron (SMN) Protein: Gene Identification via Genome-wide siRNA Screen.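 Note: luminescence tracks full-length SMN protein made from the SMN2 reporter.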 The conditions noted are these: HEK293T SMN2-luciferase reporter, siRNA knockdown, 72 h; actives lie on both sides. The source says: Spinal muscular atrophy (SMA) is the most common neuromuscular autosomal recessive disorder and one of the leading genetic causes of infant death. SMA results from mutations inducing loss of function or deletion in the survival of motor neuron-1 gene (SMN1), leading to deficiency of the survival motor neuron (SMN) protein. Although a second nearly identical gene, SMN2, is retained in humans, its expression primarily produces an aberrantly spliced isoform that is largely unstable and quickly degraded. We performed a genome-wide RNAi screen using a cell-based reporter assay to identify genes and pathways that modulate SMN protein stability. The screen identified over 200 genes that led to the greatest increase or decrease in luciferase expression.
Using HEK293T cells stably expressing a luciferase reporter that combines the promoter and splicing based cassettes in tandem with the major portion of the native SMN2 cDNA with luciferase, we performed a genome-wide RNAi screen to identify modulators of SMN protein levels. Luciferase is expressed when full-length SMN protein is generated with luminescence signal proportional to SMN protein levels. Our luciferase-based reporter assay was used to screen Ambion Silencer Select Human Druggable Genome siRNA library (10418 genes, 3 unique siRNAs per gene) using lipid-based reverse transfection.
Briefly, 1 pmol of each siRNA was spotted to a well of a 384-well plate (Corning, Corning, NY) and 20 microL of serum-free DMEM containing […] of Lipofectamine RNAiMax (Life Technologies, Carlsbad, CA) was then added to each well. Transfected cells were maintained at 37 degrees C in 5% CO2 for 72 hours, 20 microL of ONE-Glo Reagent (Promega) was added to wells for luciferase quantification. Raw luminescence reads were normalized to Ambion(R) Silencer(R) Negative Control #2 siRNA, then log10 transformed. A robust statistical measure of median absolute deviation (MAD) to standardize siRNA activities from each screen. Common Seed Analysis was used to help prioritize clean hits as opposed to those appearing to arise from seed based off-target effects. Candidate modulators were defined as the genes having a MAD score greater than 1.0 or less than -1.0.
(Reporter assays use an easily measured gene product as a stand-in for the process of interest.)
On to CCUCGACAGUGAAUGCAAATT against ABCF3, for which the median seed-adjusted z-score was 0.0759 (inactive).

As for CAAGAGUUAUGGUCUGGGATT against GCM1, the median seed-adjusted z-score is 0.0197 (inactive).

On to GGACUUCUUUUGUCAUGCATT against BCKDHB, for which the median seed-adjusted z-score was 0.366 (inactive).

For AGCUGGAGGUCAACAAGUATT against TIMP3, the median seed-adjusted z-score was -1.05 (active).

Take GAUAAUUCCAUGACAUUAUTT against CYP39A1: the median seed-adjusted z-score is 0.196 (inactive).

Consider GACCUGCUCUGUAACCUCATT against NAALADL1, for which the median seed-adjusted z-score is -0.0444 (inactive).

Consider CCAAUCUGGUGACGAUUUATT against SP110, for which the median seed-adjusted z-score is -0.788 (inactive).

With CUACUAUCCUGGUUCUGGATT against PROS1, the median seed-adjusted z-score was 0.436 (inactive).

AUAUCAACUUGACCCACCATT against B3GNT7: the median seed-adjusted z-score was -1.05 (active).

Regarding GGAGCAUUCUCAUUCGAGATT against CSTF3, the median seed-adjusted z-score was 0.0879 (inactive).

For the sequence GGACAGCUACGUGAAGAUUTT against PAK6, the median seed-adjusted z-score is -0.57 (inactive).

For the sequence CAUUAGCAGAUAUACUAUUTT against EEF1E1, the median seed-adjusted z-score is -1.45 (active).

GCCCUGCGGUACAAUGUCATT against APOBEC2: the median seed-adjusted z-score was 0.232 (inactive).

For the sequence CAACGAUCCCUGUACCAGUTT against GABBR2, the median seed-adjusted z-score is -0.038 (inactive).

With AGGUUUAUGUGACCAAGCATT against KCTD8, the median seed-adjusted z-score is 0.0212 (inactive).

GGAAGAAUAUGUUUAGAUATT against UBE2N: the median seed-adjusted z-score is 0.995 (inactive).

In the case of GAUGAUCGCUUCAACCUGATT against DDX6, the median seed-adjusted z-score is 1.12 (active).

Regarding GGUAUGGAUUUAACAGUCATT against DHODH, the median seed-adjusted z-score is -0.422 (inactive).

GGGAGAGUGUGCUACGAAATT against NEIL1: the median seed-adjusted z-score is -0.168 (inactive).

Take GGCCUUACGGGUGUAGUAATT against ZNF419: the median seed-adjusted z-score was 0.0405 (inactive).

Regarding CGAUGGACUAAGUAAUAUATT against KPNA4, the median seed-adjusted z-score was 0.457 (inactive).

Regarding GUGUAAGAACUACUACAGATT against HPR, the median seed-adjusted z-score is 0.237 (inactive).

With GGUCUGUUCUUCUUACAGATT against PRKCB1, the median seed-adjusted z-score is 0.0463 (inactive).

Regarding CUACCGUAACAACCGAAAATT against SCN10A, the median seed-adjusted z-score was -0.401 (inactive).

GGUUAUCAAUGACGAGCAATT against EP400: the median seed-adjusted z-score is 1.83 (active).

AGAUGUGACUGGCUGGUCATT against LCN12: the median seed-adjusted z-score is 0.124 (inactive).

Take CUCAAGAACUGUCAAGUAATT against GSK3B: the median seed-adjusted z-score was -0.952 (inactive).

For the sequence GCUUCUCAUGGGAUCAAAATT against PGCP, the median seed-adjusted z-score was 0.145 (inactive).

On to CAUUCUGACCGUGAACAAUTT against CTRB1, for which the median seed-adjusted z-score was -0.214 (inactive).

For GCGAUGAAAUUGUCGUGUATT against MAP3K9, the median seed-adjusted z-score is -0.498 (inactive).

Consider GGCUGUACAUAGUCCUUUUTT against SNRPB, for which the median seed-adjusted z-score is -3.17 (active).

On to GGUCGAAAAGCAAACUCAATT against PTPRN2, for which the median seed-adjusted z-score was -0.104 (inactive).

On to GCAGUUUCAGGGUAUGAAATT against LGMN, for which the median seed-adjusted z-score was 0.391 (inactive).

For the sequence GACUUUGCAUUUCCUAGUATT against HSPA1A, the median seed-adjusted z-score was -0.833 (inactive).

Regarding CAUCAAUGAGGUAUACUAUTT against DYRK1B, the median seed-adjusted z-score is 0.29 (inactive).

For the sequence GGGUUGCUAGAAAAUCGUATT against USP37, the median seed-adjusted z-score was 0.0907 (inactive).

For the sequence ACAUAUAGGUAUCGACCAATT against PRICKLE2, the median seed-adjusted z-score was -1.12 (active).

As to GGAUUCCAAUCUUAGCUUUTT against RLN1, the median seed-adjusted z-score was 0.0637 (inactive).

In the case of CCUUAGUUCUUCCUCGGAATT against PARP12, the median seed-adjusted z-score was -0.287 (inactive).

In the case of AAGGAGCAGUGGAUACUGATT against MST1, the median seed-adjusted z-score is -1.47 (active).

Turning to GGAAAGAGAUCUACCGCAATT against MYST1, the median seed-adjusted z-score is 0 (inactive).

Turning to GAACUGGGCGAGUAUUACATT against SUPT5H, the median seed-adjusted z-score is -4.02 (active).

For the sequence ACUAGCCUGUGGAGCAAGATT against HBE1, the median seed-adjusted z-score was -0.425 (inactive).

With GGAAGAAAGCGGGACUUUUTT against PPME1, the median seed-adjusted z-score was 0.342 (inactive).

Take UGGAGUAAAUAGUUCUAAUTT against UBE2V1: the median seed-adjusted z-score was 0.745 (inactive).

Regarding GCCUAGAGGUUUGCCCUGATT against ATHL1, the median seed-adjusted z-score is 0 (inactive).

With GCGCAGCCUUUAGAGGAUATT against UBE2J1, the median seed-adjusted z-score was -1.2 (active).

CCAGGGAUAUGAUUGACAATT against SERPINE2: the median seed-adjusted z-score is 0.0144 (inactive).

In the case of GGAUAAUGAUGACGGGAGATT against SYT9, the median seed-adjusted z-score was 0.0419 (inactive).

Consider GAAUGAAGGUUUAUAUUGATT against EPHB3, for which the median seed-adjusted z-score was -0.407 (inactive).

Consider CAAGUGGGCUGAGUACCAUTT against PHPT1, for which the median seed-adjusted z-score is 1.27 (active).

With AGGCCUUUCUUACCCAGAATT against MAP2K1, the median seed-adjusted z-score was 0.942 (inactive).

For the sequence AGAGGUACGUCUACAGUAUTT against F2R, the median seed-adjusted z-score was -0.392 (inactive).

On to AAAUCUUCUUUCGACAACATT against RAB37, for which the median seed-adjusted z-score was 0.0678 (inactive).

Turning to CAAUUACGAAUAGAAUUGATT against WEE1, the median seed-adjusted z-score is -4.05 (active).

For GCGUAGUUAUAGAAGUAGATT against RBMX2, the median seed-adjusted z-score is -0.585 (inactive).

As for GGAUGAGGUCUUCACCAAATT against NENF, the median seed-adjusted z-score was -0.778 (inactive).

With GAGUAAACCUCGAAACCGATT against MAP3K13, the median seed-adjusted z-score is -0.121 (inactive).

On to CAGACAAGCUGAUCCGCAUTT against TGM5, for which the median seed-adjusted z-score is 0.0181 (inactive).

With GAAUCUCUGUAGCCGAUGATT against CPA1, the median seed-adjusted z-score is -0.187 (inactive).

Take CAUUCAAAUUUACCCUGUATT against POLR2H: the median seed-adjusted z-score was -2.74 (active).

Consider GGAAUGCUAAGUUCCGAGATT against ARFGAP1, for which the median seed-adjusted z-score is 0.123 (inactive).

Turning to CAAAGUACCGAGUCGAAUATT against SENP7, the median seed-adjusted z-score was 0.547 (inactive).

With CGUUCGGAAUAACUGAAAUTT against GNG7, the median seed-adjusted z-score is -0.205 (inactive).

Turning to GCAGUGAUCUAGUCUCUUUTT against GLRX, the median seed-adjusted z-score is -0.0561 (inactive).

Regarding GGAGGUCUAUAUUAUAAGATT against CFHR4, the median seed-adjusted z-score is -0.0972 (inactive).

Turning to UGAUAGAGAUCAACCCAUATT against PSMB5, the median seed-adjusted z-score was -1.37 (active).

For the sequence GUGUAGACAUAGUCUAAAATT against ZNF532, the median seed-adjusted z-score was -0.0289 (inactive).

In the case of GGGAGUAUAUUUUGAUGAATT against RARS2, the median seed-adjusted z-score is -0.0247 (inactive).
